Data published in PubChem BioAssay AID1159580 (chemical genetic matrix, 2015).
The campaign covered roughly 5,500 compounds. About 2,000 (36%) were called active. Inconclusive results (about 18%) are left out. No stated cut-off is given here; in the data, active means normalized growth mostly below about 0.91 (no sharp cut-off); inconclusive means no clear call, values can overlap the other calls; inactive means mostly above about 0.92. The list shows a part of the results.

Assay: chemical genetic growth profiling, strain panel (AID 1159580);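 further: tested at 20 µM; growth read once vehicle control cultures reached saturation at 30 °C; 1 = growth at the plate median or of vehicle wells; lower values mean less growth of the strain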
Settings: growth OD

Measured: normalized growth

CN(C)C(=S)SSC(=S)N(C)C
active: S. cerevisiae deletion strains, locus YJR075W, strain HOC1, hits give low values 0.0622 | S. cerevisiae deletion strains, locus YKL009W, strain mrt4, hits give low values 0.657 | S. cerevisiae deletion strains, locus YKL068W, hits give low values 0.055 | S. cerevisiae deletion strains, locus YKL085W, strain MDH1 (second series), hits give low values 0.0509 | S. cerevisiae deletion strains, locus YKL085W, strain MDH1, hits give low values 0.0509 | S. cerevisiae deletion strains, locus YKL160W, strain elf1, hits give low values 0.0619 | S. cerevisiae deletion strains, locus YKL190W, strain CNB1, hits give low values 0.0467 | S. cerevisiae deletion strains, locus YKR001C, strain vps1, hits give low values 0.061 | S. cerevisiae deletion strains, locus YKR026C, strain gcn3, hits give low values 0.0601 | S. cerevisiae deletion strains, locus YKR091W, strain srl3, hits give low values 0.058 | S. cerevisiae deletion strains, locus YLL001W, strain dnm1, hits give low values 0.0595 | S. cerevisiae deletion strains, locus YLL026W, hits give low values 0.0612 | S. cerevisiae deletion strains, locus YLL041C, strain sdh2, hits give low values 0.0559 | S. cerevisiae deletion strains, locus YLR027C, strain aat2, hits give low values 0.0546 | S. cerevisiae deletion strains, locus YLR039C, strain RIC1, hits give low values 0.0839 | S. cerevisiae deletion strains, locus YLR058C, strain SHM2, hits give low values 0.048 | S. cerevisiae deletion strains, locus YLR102C, strain apc9, hits give low values 0.0608 | S. cerevisiae deletion strains, locus YLR113W, strain HOG1, hits give low values 0.126 | S. cerevisiae deletion strains, locus YLR221C, strain rsa3, hits give low values 0.0608 | S. cerevisiae deletion strains, locus YLR258W, strain gsy2, hits give low values 0.0595 | S. cerevisiae deletion strains, locus YLR262C, strain YPT6 (second series), hits give low values 0.0761 | S. cerevisiae deletion strains, locus YLR262C, strain YPT6, hits give low values 0.0956 | S. cerevisiae deletion strains, locus YLR268W, strain sec22, hits give low values 0.0648 | S. cerevisiae deletion strains, locus YLR320W, strain mms22, hits give low values 0.0851 | S. cerevisiae deletion strains, locus YLR330W, strain CHS5, hits give low values 0.0523 | S. cerevisiae deletion strains, locus YLR342W, strain FKS1 (second series), hits give low values 0.0636 | S. cerevisiae deletion strains, locus YLR342W, strain FKS1, hits give low values 0.0632 | S. cerevisiae deletion strains, locus YLR357W, strain rsc2, hits give low values 0.117 | S. cerevisiae deletion strains, locus YLR370C, strain arc18, hits give low values 0.0609 | S. cerevisiae deletion strains, locus YLR371W, strain rom2, hits give low values 0.0607 | S. cerevisiae deletion strains, locus YLR384C, strain iki3, hits give low values 0.0593 | S. cerevisiae deletion strains, locus YLR418C, strain cdc73, hits give low values 0.0915 | S. cerevisiae deletion strains, locus YML016C, strain PPZ1, hits give low values 0.0487 | S. cerevisiae deletion strains, locus YML032C, strain rad52, hits give low values 0.0671 | S. cerevisiae deletion strains, locus YML120C, strain ndi1, hits give low values 0.0572 | S. cerevisiae deletion strains, locus YML124C, strain tub3, hits give low values 0.0583 | S. cerevisiae deletion strains, locus YMR058W, strain fet3, hits give low values 0.0575 | S. cerevisiae deletion strains, locus YMR078C, strain ctf18, hits give low values 0.0701 | S. cerevisiae deletion strains, locus YMR125W, strain sto1, hits give low values 0.0716 | S. cerevisiae deletion strains, locus YMR129W, hits give low values 0.0557 | S. cerevisiae deletion strains, locus YMR205C, strain PFK2, hits give low values 0.0852 | S. cerevisiae deletion strains, locus YMR223W, strain ubp8, hits give low values 0.062 | S. cerevisiae deletion strains, locus YMR231W, strain pep5, hits give low values 0.0656 | S. cerevisiae deletion strains, locus YMR263W, strain SAP30, hits give low values 0.0571 | S. cerevisiae deletion strains, locus YMR307W, strain GAS1, hits give low values 0.108 | S. cerevisiae deletion strains, locus YNL067W, strain RPL9B, hits give low values 0.0475 | S. cerevisiae deletion strains, locus YNL071W, strain lat1, hits give low values 0.0591 | S. cerevisiae deletion strains, locus YNL128W, strain TEP1, hits give low values 0.0618 | S. cerevisiae deletion strains, locus YNL153C, strain GIM3, hits give low values 0.0449 | S. cerevisiae deletion strains, locus YNL183C, strain NPR1, hits give low values -0.000652 | S. cerevisiae deletion strains, locus YNL209W, strain ssb2, hits give low values 0.0584 | S. cerevisiae deletion strains, locus YNL233W, strain BNI4, hits give low values 0.0527 | S. cerevisiae deletion strains, locus YNL248C, strain rpa49, hits give low values 0.0732 | S. cerevisiae deletion strains, locus YNL250W, strain rad50, hits give low values 0.0632 | S. cerevisiae deletion strains, locus YNL271C, strain bni1, hits give low values 0.0624 | S. cerevisiae deletion strains, locus YNL298W, strain CLA4, hits give low values 0.0589 | S. cerevisiae deletion strains, locus YNL307C, strain MCK1, hits give low values 0.0687 | S. cerevisiae deletion strains, locus YNL322C, strain KRE1 (second series), hits give low values 0.0642 | S. cerevisiae deletion strains, locus YNL322C, strain KRE1, hits give low values 0.0479 | S. cerevisiae deletion strains, locus YNR049C, strain mso1, hits give low values 0.0549 | S. cerevisiae deletion strains, locus YNR052C, strain pop2, hits give low values 0.0601 | S. cerevisiae deletion strains, locus YOL006C, strain TOP1, hits give low values 0.0896 | S. cerevisiae deletion strains, locus YOL012C, strain htz1 0.179 | S. cerevisiae deletion strains, locus YOL147C, strain pex11, hits give low values 0.0594 | S. cerevisiae deletion strains, locus YOR001W, strain rrp6, hits give low values 0.0656 | S. cerevisiae deletion strains, locus YOR061W, strain CKA2, hits give low values 0.0451 | S. cerevisiae deletion strains, locus YOR069W, strain VPS5, hits give low values 0.0465 | S. cerevisiae deletion strains, locus YOR070C, strain gyp1, hits give low values 0.0589 | S. cerevisiae deletion strains, locus YOR080W, strain dia2, hits give low values 0.067 | S. cerevisiae deletion strains, locus YOR083W, strain WHI5, hits give low values 0.0647 | S. cerevisiae deletion strains, locus YOR106W, strain vam3, hits give low values 0.061 | S. cerevisiae deletion strains, locus YOR136W, strain idh2, hits give low values 0.0736 | S. cerevisiae deletion strains, locus YOR144C, strain elg1, hits give low values 0.0615 | S. cerevisiae deletion strains, locus YOR184W, strain ser1, hits give low values 0.0681 | S. cerevisiae deletion strains, locus YOR231W, strain MKK1, hits give low values 0.103 | S. cerevisiae deletion strains, locus YOR265W, strain rbl2, hits give low values 0.0567 | S. cerevisiae deletion strains, locus YOR270C, strain vph1, hits give low values 0.0916 | S. cerevisiae deletion strains, locus YOR290C, strain snf2, hits give low values 0.0706 | S. cerevisiae deletion strains, locus YOR316C, strain cot1, hits give low values 0.0552 | S. cerevisiae deletion strains, locus YPL051W, strain arl3, hits give low values 0.0635 | S. cerevisiae deletion strains, locus YPL055C, strain LGE1, hits give low values 0.0716 | S. cerevisiae deletion strains, locus YPL078C, strain atp4, hits give low values 0.0627 | S. cerevisiae deletion strains, locus YPL106C, strain sse1, hits give low values 0.1 | S. cerevisiae deletion strains, locus YPL240C, strain hsp82, hits give low values 0.0673 | S. cerevisiae deletion strains, locus YPL241C, strain CIN2, hits give low values 0.0518 | S. cerevisiae deletion strains, locus YPL256C, strain CLN2, hits give low values 0.125 | S. cerevisiae deletion strains, locus YPR119W, strain clb2, hits give low values 0.0622 | S. cerevisiae deletion strains, locus YPR141C, strain kar3, hits give low values 0.0653 | S. cerevisiae deletion strains, locus YPR163C, strain tif3, hits give low values 0.0696 | S. cerevisiae deletion strains, locus YPR167C, strain met16, hits give low values 0.0614 | S. cerevisiae deletion strains, strain wtn01, hits give low values 0.0602 | S. cerevisiae strains, strain wild type, hits give low values 0.0482
